Source: the OligoGym collection

target: PLA2R1; test: pooled miR-30 sensor sort-seq; sequence = guide strand; details: shRNA
Also: reference of the scale not given here.

**Q.** For TATCACAACCTACTTCTGCAGA, which sensor-assay potency score (higher = more potent) is on record?
**A.** -0.52

**Q.** With TAAAAGATTAGAACCTTCCTTT as the sequence, how does the sensor-assay potency score (higher = more potent) read?
**A.** 0.786

**Q.** With TTTTTCACTATGAAATACCTTG as the sequence, how does the sensor-assay potency score (higher = more potent) read?
**A.** -0.37

**Q.** For TTTTCTTCTAAATATACTGTAC, which sensor-assay potency score (higher = more potent) is on record?
**A.** -0.623

target: PLAA; test: as above; details: shRNA

**Q.** With TTAGTGACAAACATTGGGCTTT as the sequence, how does the sensor-assay potency score (higher = more potent) read?
**A.** 0.657

**Q.** TTAACTTCTTCTCTTCAGGTGC was tested. Which sensor-assay potency score (higher = more potent) did it give?
**A.** 0.5

**Q.** Which sensor-assay potency score (higher = more potent) does the source give for TAACACTCCACTGATAGGCTTC here?
**A.** 0.424

**Q.** For TAGGTCTTGTACTACTTCCAAG, which sensor-assay potency score (higher = more potent) is on record?
**A.** -1.39

**Q.** TAGACTGAGCTGGAAGTCGGAT was tested. Which sensor-assay potency score (higher = more potent) did it give?
**A.** -0.595

**Q.** With TTTAACAGTCTTGTCTGCTGAT as the sequence, how does the sensor-assay potency score (higher = more potent) read?
**A.** 0.5

**Q.** For TTTTAGATGCAGCTGATCGGTA, which sensor-assay potency score (higher = more potent) is on record?
**A.** -0.655

**Q.** With TTATTTGAGAATCAACACCTAA as the sequence, how does the sensor-assay potency score (higher = more potent) read?
**A.** -0.576

**Q.** Which sensor-assay potency score (higher = more potent) does the source give for TAAATCTACAGCATTCACTTAC here?
**A.** -0.27

**Q.** With TATTGTGGTCATTTCCACCGGT as the sequence, how does the sensor-assay potency score (higher = more potent) read?
**A.** 0.536

**Q.** How did the sensor-assay potency score (higher = more potent) turn out when TAATTAGTGACAAACATTGGGC was run?
**A.** -0.357

**Q.** With TATACTTCAAGACACTCGCCAG as the sequence, how does the sensor-assay potency score (higher = more potent) read?
**A.** -0.398

target: PLB1; test: as above; details: shRNA

**Q.** ATACTGTGTGGTGACATCGGGG was tested. Which sensor-assay potency score (higher = more potent) did it give?
**A.** -1.03

**Q.** For TTGATCTTGTTTTCAAACTTAT, which sensor-assay potency score (higher = more potent) is on record?
**A.** -0.907

**Q.** With TAAGGTGGTCACATTCTCCAGG as the sequence, how does the sensor-assay potency score (higher = more potent) read?
**A.** 0.024

**Q.** Which sensor-assay potency score (higher = more potent) does the source give for TACAGATTCGAATCTGTGCAGT here?
**A.** -0.43

**Q.** Which sensor-assay potency score (higher = more potent) does the source give for TACTGTGTGGTGACATCGGGGA here?
**A.** 0.115

**Q.** How did the sensor-assay potency score (higher = more potent) turn out when TTGAAAGTCAAGTTGCAGGTTC was run?
**A.** 0.551

**Q.** For TAGTGGACCAGATCATTGCAGA, which sensor-assay potency score (higher = more potent) is on record?
**A.** -0.927

**Q.** TATTGTTCCAGAGAGCACTGGC was tested. Which sensor-assay potency score (higher = more potent) did it give?
**A.** 0.63

**Q.** How did the sensor-assay potency score (higher = more potent) turn out when TTATCTTCCAGTCTTCCTGAAA was run?
**A.** -0.752

**Q.** For TATTATCTTCCAGTCTTCCTGA, which sensor-assay potency score (higher = more potent) is on record?
**A.** 0.718

**Q.** With TTGTTGGAGGTAGTCTTGCGGC as the sequence, how does the sensor-assay potency score (higher = more potent) read?
**A.** -0.878

**Q.** TCTATGATCATCTTTCATCTTC was tested. Which sensor-assay potency score (higher = more potent) did it give?
**A.** 0.303

target: PLCB3; test: as above; details: shRNA

**Q.** For TTTGATGAACTTACTCCCGCGC, which sensor-assay potency score (higher = more potent) is on record?
**A.** 0.0652

**Q.** With TATTCCACAAACTCCATGGGGC as the sequence, how does the sensor-assay potency score (higher = more potent) read?
**A.** -0.0487

**Q.** How did the sensor-assay potency score (higher = more potent) turn out when TAGTTGGAGGAGTCCACGCGGG was run?
**A.** -1.09

**Q.** For TTCGATGTAGTTGACAAGCGTG, which sensor-assay potency score (higher = more potent) is on record?
**A.** -0.63

**Q.** How did the sensor-assay potency score (higher = more potent) turn out when TTGTCTGCTGAGAACATCTTCA was run?
**A.** -0.392

**Q.** For TTGCGCAGGAAGGTGTTCCGGG, which sensor-assay potency score (higher = more potent) is on record?
**A.** -0.298

**Q.** How did the sensor-assay potency score (higher = more potent) turn out when ATGAAGTTCAAGAACACTGTGT was run?
**A.** 0.354

**Q.** TACTTTTCGATGAGCAGCCGGG was tested. Which sensor-assay potency score (higher = more potent) did it give?
**A.** -0.993

**Q.** TTCGTTGAGTCTCGGGTCGCGT was tested. Which sensor-assay potency score (higher = more potent) did it give?
**A.** -0.421

**Q.** How did the sensor-assay potency score (higher = more potent) turn out when TTGTATTCCACAAACTCCATGG was run?
**A.** -0.418

**Q.** AAGAACACTGTGTTCACCGGGT was tested. Which sensor-assay potency score (higher = more potent) did it give?
**A.** 0.656

**Q.** TTGAATAGCTCCTCAGACCAGA was tested. Which sensor-assay potency score (higher = more potent) did it give?
**A.** -0.311
